Each structure is given as a SMILES string. Records with an inconclusive call do not appear. Values without a mark were called inactive. The source made the active and inactive calls. The call rests on the fitted dose curve; in most records, active means well fitted inhibition curve with a large enough effect; inconclusive means small, poorly fitted or top-dose-only effect; inactive means flat fitted curve, though single readings scatter.

The test system of experiment [1] is HaCat. Nature of the experiment: Cytotoxic Profiling of Annotated Libraries Using Quantitative High-Throughput Screening (AID 1296008). Further: potency means the concentration at half of the fitted maximal effect. On max response: on the % scale 0 is the no-effect control and ±100 the full control effect. As to conditions: Five cell lines viability, CellTiter-Glo ATP luminescence, 48-72 h; max response: stronger effect = lower value. Summed up:
(§1)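 Cells exposed to compounds for 48 or 72 hr at 37 degrees Celsius. Viability read as ATP-coupled luminescence with CellTiter-Glo after 10 min at room temperature.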
A general note: In ATP-based viability assays light output follows the ATP content of the culture.

The next experiment has as its system KB-3-1. The description is as above. To be noted: Five cell lines viability, CellTiter-Glo ATP luminescence, 48-72 h; max response: stronger effect = lower value. Summed up: as §1
For a further experiment, the system named is NIH3T3. The experiment is described as above. To be noted: Five cell lines viability, CellTiter-Glo ATP luminescence, 48-72 h; max response: stronger effect = lower value. Summed up: as §1
The test system of experiment [2] is HACAT. Nature of the experiment: qHTS assay to identify novel small-molecules to repurpose for Merkel cell carcinoma treatment (AID 1296009). To be noted: MCC and control cell lines, CellTiter-Glo viability, 72 h; at 44.8 µM (top of the series) unless noted. The procedure, abridged:
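Cells were treated for 72 hr at 37 degree celsius with compounds in 8- or 11-point dose response. Viability was read by CellTiter-Glo luminescence, normalized to no-cell (cytotoxicity) and DMSO controls.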
Background: Quantitative high-throughput screening tests each substance at several concentrations.
Further: nearly all actives have a fitted effect of over 60% in size.

Regarding `COc1cc2ncnc(Nc3cccc(I)c3)c2cc1OC`, the figures for the Potency with HaCat [1] and with KB-3-1 were 4.61 µM (active) and 9.2 µM (active), respectively. Besides, the compound was called inactive in the experiment on NIH3T3.

For the compound `CC(C)CCNC(=O)[C@H](CC(C)C)NC(=O)[C@H]1O[C@@H]1C(=O)O`, the max response with HaCat [1] is -18.1%; in the experiment with KB-3-1, 2.67%.

`NC(=O)c1ccccc1Nc1ccnc(Nc2cccc(O)c2)n1`: the Potency was 5.8 µM (active) in the experiment with HaCat [1], 8.2 µM (active) in the experiment with KB-3-1 and 7.31 µM (active) in the experiment on NIH3T3.

As for `C[C@@H]1CCCN1CCc1cc2cc(-c3ccc(C#N)cc3)ccc2o1`, the max response was -29.3% in the experiment with HaCat [1] and -23.6% with KB-3-1.

As for `C=C1C(=O)OC2/C=C(\CO)CC/C=C(\C=O)C(OC)C(OC(=O)C(C)CC)C12` (centres undefined), the max response in the experiment on HaCat [1] was -18%. In addition, in the experiment with KB-3-1, the compound was called inactive.

As for `C=C1C(=O)O[C@@H]2C[C@@]3(C)C[C@@H](O)C[C@H](C)C3=C[C@H]12`, the max response with HaCat [1] was -8.34%. In addition, the result in the experiment with KB-3-1 was inactive.

In the case of `COc1cc(C(=O)NCC2(N(C)C)CCCC2)cc(OC)c1OCc1ccccc1`, the max response with HaCat [1] was 3.73%; in the experiment on KB-3-1 it was 3.26%; in the experiment on NIH3T3, -9.79%.

As for `COc1ccc2[nH]c(=O)c3c(c2c1)OC(C)(C)C=C3`, the max response in the experiment with HaCat [1] was -2%. Also, the result in the experiment on KB-3-1 was inactive.

As for `CCCCNc1ncc2c(-c3ccc(S(=O)(=O)N4CCOCC4)cc3)nn(C3CCC(O)CC3)c2n1` (centres undefined), the Potency with HaCat [1] is 6.51 µM (active); with KB-3-1, 11.6 µM (active); with NIH3T3, 7.31 µM (active).

For the compound `CC(=O)OC1C(O)CC2(C)C(CCC3(C)C2CC=C2C4C5(CCC(CO[C@@H]6O[C@H](CO)[C@@H](O)[C@H](O)[C@H]6O)(OC5=O)C4(C)O)C(O)CC23C)C1(C)C` (some centres undefined), the max response was -8.16% in the experiment with HaCat [1] and 2.97% in the experiment on NIH3T3. Further, in the experiment on KB-3-1, the result was inactive.

With `O=C1Cc2c([nH]c3ccc(Br)cc23)-c2ncccc2N1`, the max response with HaCat [1] was 2.65%; in the experiment with KB-3-1, 2.04%. Moreover, in the experiment with NIH3T3, the call was inactive.

As for `CCCCOc1ccc(S(=O)(=O)n2c(C)nc3ccccc32)cc1`, the figures for the max response in the experiment with HaCat [1], with KB-3-1 and with NIH3T3 were 3.36%, -24.1% and -1.64%, respectively.

Regarding `CC1CCC(=O)CC(SCC(O)C(=O)O)CCC(=O)O1` (centres undefined), the max response with HaCat [1] is -8.22%; in the experiment on KB-3-1 it was -25.6%; in the experiment with NIH3T3, -15.1%.

As to `C=C1C(=O)OC2CC3(C)C(O)C(=O)C=C(C)C3CC12` (centres undefined), the max response in the experiment on HaCat [1] is 0.297%; with NIH3T3, -22.8%. In addition, in the experiment on KB-3-1, the result was inactive.

On to `O=C(Nc1nc2cc(C(F)(F)F)cc(NC3CC3)n2n1)c1cccnc1`, for which the Potency was 4.61 µM (active) in the experiment on HaCat [1] and 5.8 µM (active) with KB-3-1.

With `O=C(NCCN1CCOCC1)c1cc2c(Oc3ccc(NC(=O)C4(C(=O)Nc5ccc(F)cc5)CC4)cc3)ccnc2[nH]1`, the figures for the max response with HaCat [1] and in the experiment with KB-3-1 were -28.8% and 4.4%, respectively. For the same compound, the Potency in the experiment on NIH3T3 was 6.51 µM (active).

For the compound `CN(C)CCn1cc(-c2ccc(F)cc2)c(-n2cccc2)n1`, the max response with HaCat [1] was 4.28%; in the experiment on KB-3-1 it was -2.07%; with NIH3T3 it was -6.89%.

With `O=C(NCCCCCCCCNC(=O)C(Cl)Cl)C(Cl)Cl`, the max response is -4.24% in the experiment on HaCat [1], -9.66% in the experiment on KB-3-1 and -14.9% in the experiment with NIH3T3.

Turning to `Cn1ncnc1[C@H]1c2n[nH]c(=O)c3cc(F)cc(c23)N[C@@H]1c1ccc(F)cc1`, the Potency in the experiment with HaCat [1] was 3.17 µM (active). For the same compound, the max response in the experiment on KB-3-1 was -8.81%.

As to `O=C(NCc1ccccc1)c1ccc2c(=O)n(-c3cccc(C(F)(F)F)c3)c(=S)[nH]c2c1`, the max response in the experiment with HaCat [1] is -51.3%; in the experiment on KB-3-1, -9.36%; in the experiment on NIH3T3, -30.9%.

In the case of `NS(=O)(=O)Nc1ncnc(OCCOc2ncc(Br)cn2)c1-c1ccc(Br)cc1`, the max response in the experiment on HaCat [1] was -23.8%; with KB-3-1, 6.63%; with NIH3T3, -5.35%.

Regarding `CC1=C(c2ccc(NC(=O)c3c(F)cccc3F)cc2)CN(c2nccs2)CC1`, the figures for the max response with HaCat [1] and in the experiment on NIH3T3 were -2.64% and -1.55%, respectively. The outcome in the experiment with KB-3-1 was inactive.

As to `O=c1[nH]c([C@@H]2CCCN2)nc2c1oc1ccc(Cl)cc12`, in the experiment on HaCat [1], the Potency was 1.46 µM (active). Further, the max response in the experiment on KB-3-1 was -19.5%; in the experiment with NIH3T3, -23.2%.

For the compound `COc1ccc([C@H]2OC[C@H]3O[C@@H](O[C@H]4[C@@H]2NC[C@@H]4O)[C@H](O)[C@H]3O)cc1`, the Potency is 2.55 µM (active) in the experiment on HaCat [1], 0.904 µM (active) in the experiment with KB-3-1 and 1.14 µM (active) with NIH3T3.

Take `Cn1c(CO)c(-c2ccccc2)c2cc([N+](=O)[O-])ccc21`: the max response is -23.7% with HaCat [1], -20.1% in the experiment with KB-3-1 and -3.34% in the experiment with NIH3T3.

On to `Nc1ncnc2c1c(-c1ccc(Cl)cc1)nn2-c1cccc(-c2cnnn2Cc2cccc(-c3ccccc3)c2)c1`, for which the max response with HaCat [1] was -3.38%; in the experiment on KB-3-1, -15.9%.

Take `CN1c2c(nc(N)[nH]c2=O)NC[C@@H]1CNc1ccc(C(=O)N[C@@H](CCC(=O)O)C(=O)O)cc1`: the max response in the experiment with HaCat [1] was -4.13%. Besides, the result in the experiment on KB-3-1 was inactive.

As for `C=C1C(=O)O[C@@H]2C[C@H](C)C3=CC(=O)[C@H](O)[C@@]3(C)C[C@H]12`, the max response with HaCat [1] was 1.47%; in the experiment with KB-3-1 it was 7.17%; with NIH3T3, -23.3%.

As to `COc1cc2nc(N3CCN(C(=O)c4ccco4)C4CCCCC43)nc(N)c2cc1OC` (centres undefined), the max response in the experiment on HaCat [1] is 4.28%. Further, the Potency in the experiment on KB-3-1 was 20.6 µM (active).

Regarding `COc1c(C(O)CC(C)C)ccc2c1C(=O)OCc1cc(C)cc(O)c1O2` (centres undefined), the max response with HaCat [1] is 0.403%; in the experiment on KB-3-1, -22.7%; in the experiment with NIH3T3 it was -2.04%.

For the compound `CC(C)(N)c1ncc(-c2ccc(OC(F)(F)F)cc2)[nH]1`, the max response in the experiment on HaCat [1] was -18.6%; in the experiment on KB-3-1, -11.1%.

Consider `COc1nc2ccc(Br)cc2cc1[C@@H](c1ccccc1)[C@@](O)(CCN(C)C)c1cccc2ccccc12`, for which the max response was -2.21% in the experiment with HaCat [1] and -1.57% with KB-3-1. For the same compound, in the experiment on NIH3T3, the Potency is 18.4 µM (active).

In the case of `C=C1C(=O)OC2C1CCC1(C)C(O)CC=C(C)C21` (centres undefined), the call in the experiment with HaCat [1], in the experiment on NIH3T3 and with HACAT [2] was inactive. The max response in the experiment with KB-3-1 is 0.514%.

For the origin of these results see PubChem BioAssay (NCATS).
